High-throughput results (PubChem BioAssay)
In the library only some 4.2% were active in any assay of this set; here they are far more common.
uPA generation = qHTS for Inhibitors of Cell Surface uPA Generation; cell surface uPA generation assay, qHTS; Potency, µM (highest dose often 38.3 µM), most hits filed as inhibitors; actives 0.31% (n = 330,000); active = well fitted inhibition curve with a large enough effect; inconclusive = small, poorly fitted or top-dose-only effect; inactive = no such curve, though single readings can be large or run the other way; tested in mouse RAW 264.7 cells; note: nearly all actives have a fitted effect of over 55% in size
TCR act = Activators of T cell receptors: qHTS campaign. primary human leukocytes, anti-CD3, IL-2 HTRF, 48 h. Potency, µM (titrated, usually from 9.22 µM), hits mostly activators. 330,000 tested, under 10 active. AID 504894, 2011
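TCR engagement came from a-CD3 beads alone, with compounds added to primary human leukocytes for 48 hr. Secreted IL-2 bridged europium cryptate- and d2-labelled anti-IL-2 antibodies, giving FRET emission at 665nm after 320nm excitation.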
ClpP mod = qHTS Assay for Activators of ClpP; purified B. subtilis ClpP, FRET peptide cleavage, 20 min; actives 1.9% (n = 340,000); ATP-dependent Clp protease proteolytic subunit (Bacillus subtilis (strain 168)), P80244; Potency, µM (titrated, usually from 57.5 µM); active = well fitted falling curve with a large enough effect; inconclusive = small, poorly fitted or top-dose-only effect; inactive = no such curve, though single readings can be large or run the other way; note: the source files actives as falling curves though it sought activators and does not explain the sign; nearly all actives have a fitted effect of over 65% in size
Target sequence (P80244 whole entry, looked up): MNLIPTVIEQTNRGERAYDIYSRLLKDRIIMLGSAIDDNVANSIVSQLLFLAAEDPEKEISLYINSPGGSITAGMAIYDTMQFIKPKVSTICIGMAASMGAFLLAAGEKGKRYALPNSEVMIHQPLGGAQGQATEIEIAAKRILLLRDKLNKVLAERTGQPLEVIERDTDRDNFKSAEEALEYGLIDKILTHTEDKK
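Buffer: 100 mM Tris/HCl pH8, 100 mM KCl, 0.05% low protease BSA, 2.5% glycerol, 0.01% Tween-20. ClpP 10 microg/mL final; 20 min RT; delta FRET normalized to ADEP and DMSO controls.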
Sfp PPTase inh = qHTS Assay for Inhibitors of Bacillus subtilis Sfp phosphopantetheinyl transferase (PPTase) | Potency, µM, hits mostly inhibitors | AID 1490, 2009 | Biochemical Sfp PPTase activity, qHTS | 4'-phosphopantetheinyl transferase ffp (Bacillus subtilis), Q9F4F7 | actives 3.5% (n = 310,000);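 note: the enzyme is Sfp with the accession as filed and its product quenches rhodamine fluorescence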
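Fluorescence-quenching assay: 15 nM Sfp-PPTase preincubated 15 min at room temperature with compound, then 5 uM rhodamine-CoA and 12.5 uM BHQ-2-labelled YbbR peptide added. Fluorescence (ex 525/em 598 nm) read at start and after 30 min; difference gives rate.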
A number is an active result; - = inactive; ? = inconclusive; . = no result given; ! = not active in a repeat. Unless noted, calls come from the whole dose curve; as a rule, active = well fitted curve in the direction sought with a large enough effect; inconclusive = small, poorly fitted or top-dose-only effect, or another doubt; inactive = no such curve, though single readings can be large; an effect the other way counts as inactive or inconclusive.

SMILES | uPA generation | TCR act | ClpP mod | Sfp PPTase inh
CC(=O)c1coc2c1cc(O)c1ccccc12 | - | - | - | -
Cc1ccccc1Nc1c(-c2ccc(Br)o2)nc2ccc(Cl)cn12 | . | . | 28µM | .
COc1ccc(N2CCN(S(=O)(=O)c3ccc(CC(C)C)cc3)CC2)cc1 | . | . | - | .
N#C/C(=C\c1ccc(Cl)cc1Cl)c1nc(-c2cccc(Cl)c2)cs1 | . | . | - | .
CC(=O)N1CCC2(CC1)C/C(=N\NC(=S)Nc1ccccc1C)c1cc(O)ccc1O2 | - | - | - | -
COCCNc1nc(-c2ccccc2F)c2sc(-c3ccccc3)cc2n1 | . | . | 31.6µM | .
O=C(NCc1ccco1)c1ccc(C(=O)NCc2ccco2)cc1 | - | - | - | .
NC(c1csc(Nc2ccc(C(=O)c3ccccc3)cc2)n1)c1ccccc1Cl (stereo not drawn) | . | . | - | .
Cc1ccc(S(=O)(=O)NCC(=O)NCC(=O)N(C)Cc2ccc3ccccc3c2)cc1C | - | - | - | -
CCC(c1nnnn1CCOC)N(Cc1cc2cc(C)c(C)cc2[nH]c1=O)CC1CCCO1 (stereo not drawn) | - | - | ? | ?
O=c1oc2c(CN3CCOCC3)c(O)c(Cl)cc2c2c1CCCC2 | - | - | - | 56µM
Cc1ccc(CNC(=O)C2CC(c3cc(C(F)(F)F)cc(C(F)(F)F)c3)=NO2)o1 (stereo not drawn) | ? | - | - | 56.2µM
COc1ccc(-n2nnc3c(=O)n(CC(=O)Nc4cc(C)on4)cnc32)cc1OC | - | - | . | -
COc1cc(/C=C/C(=O)Nc2nnc(CC(C)C)s2)cc(OC)c1OC | - | - | 35µM | -
COc1ccc(/C=C/C(=O)c2ccccc2)cc1COc1ccccc1F | . | - | - | 89µM
Cc1cc(C(=O)CSc2nnc(-c3ccccc3F)o2)c(C)n1Cc1cccs1 | - | - | - | 28.2µM
CC(C)(C)c1ccc(-c2nc(C=O)c3ccccn23)cc1 | - | - | - | -
CCC(Sc1ncccc1C(=O)O)C(=O)N1CCOCC1 (stereo not drawn) | . | - | - | 50µM
CCOc1ccc(C(=O)NCCN2CCCCC2)c(OCC)c1 | - | - | - | -
Cc1cc(C)nc(SCc2ccc(Cl)cc2)n1 | - | - | - | -
CCOC(=O)N1CCN(CCC(=O)Nc2cccc(F)c2)CC1 | . | . | - | .
CS(=O)(=O)Nc1nc2n(n1)C(c1ccccc1)C=C(c1ccc(Br)cc1)N2 (stereo not drawn) | - | - | 8.9µM | -
O=C(CSc1ncn[nH]1)c1ccccc1 | . | - | - | 56µM
CC1(C)C=C2C(=NN(c3ccccc3)C(N)=C2C#N)CO1 | - | - | . | 45µM
CCN=C1NN=C(c2cc(C)n(CCc3ccccc3)c2C)CS1 | - | - | . | 50.1µM
SMILES | uPA generation | TCR act | ClpP mod | Sfp PPTase inh
CCOC(=O)Nc1ccc(=O)n(Cc2c(Cl)cccc2Cl)c1 | - | - | 28µM | -
O=C(NCc1ccccc1)C1Nc2ccc(OC(F)(F)F)cc2C2C=CCC12 (stereo not drawn) | - | - | - | .
COc1ccc(OC)c(C2=Nn3c(nnc3-c3cc(OC)ccc3OC)SC2)c1 | . | . | . | -
O=C(COc1ccccc1)Nc1ccc(-c2ccc(N3CCOCC3)nn2)cc1 | - | - | 15.8µM | .
COc1cccc(C2C(C#N)=C(C)NC3=C2C(=O)CC(C)(C)C3)c1 (stereo not drawn) | - | - | 25µM | -
COc1ccc2oc(C(=O)OCC(=O)Nc3ccc(N4CCOCC4)cc3)c(C)c2c1 | - | - | 32µM | .
COc1cc(CNc2ccccc2SC)ccc1O | - | . | ? | 79µM
CCN1CCc2c(sc(-n3cccc3)c2C(C)NC(=O)Nc2cc(Cl)c(OC)cc2OC)C1 (stereo not drawn) | . | . | - | .
COc1cc2c(cc1OC)CN(C(=O)c1cccs1)CC2 | - | - | - | -
COc1ccc(OC)c(NC(=O)C2=C(C)C(=O)OC23CCN(C(C)C)CC3)c1 | . | . | - | .
N#CC1=C(S)N(c2ccc(F)cc2)C(c2ccco2)NC1=O (stereo not drawn) | - | . | - | 22µM
Cc1ccc(Oc2nc3ccccc3n3cccc23)cc1 | - | - | 22µM | -
Cc1ccc2c(c1)N(CCC(=O)NC(C)C)C(=O)CO2 | - | - | 28µM | -
Cc1ccc(/C=C2\SC(N3CCN(C(c4ccccc4)c4ccccc4)CC3)=NC2=O)o1 | - | - | - | 4µM
CCc1[nH]c(=O)[nH]c1C(C)S(=O)(=O)c1ccc(C)cc1 (stereo not drawn) | - | - | . | 20µM
CC1CC(C)(C)CC2(C1)NC(=S)N(c1ccccc1)N2 (stereo not drawn) | - | - | 16µM | ?
COC(=O)[C@@]12C[C@@H](CC(=O)NCCCCc3ccccc3)C(=O)N(Cc3cccc4ccccc34)C1=CCC(C)(C)C2 | . | . | - | .
COc1ccc(C2C(=O)N(C3CCCCCC3)CC(=O)N2Cc2ccc(C)cc2)cc1OC (stereo not drawn) | . | . | - | .
N/C(=N\OS(=O)(=O)c1ccc2ccccc2c1)c1ccncc1 | - | - | - | -
CCC(C)c1ccc(O)c(N)c1 (stereo not drawn) | . | - | - | 50µM
Cc1ccc2c(c1)[C@H]1[C@H](CO2)[C@H](c2ccccc2)[C@]2(C)C(=O)Nc3cc(F)ccc3C(=O)N12 | 7.1µM | - | - | .
CC(=O)Nc1ccc(NC(=O)COC(=O)c2ccccc2OCc2cccc(Br)c2)cc1 | . | . | - | .
N#Cc1c(N)n(-c2ccc(O)cc2)c2nc3ccccc3nc12 | - | - | . | -
COC(=O)c1c(/N=C/N(C)C)sc2c1CCN(c1ncc(C(F)(F)F)cc1Cl)C2 | - | - | - | -
Cc1nc2c(=O)n(C)c(=O)n(C)c2nc1Cl | - | - | - | -
SMILES | uPA generation | TCR act | ClpP mod | Sfp PPTase inh
CN1CCC(=NNC(=O)C(=O)NC2CCCC2)CC1 | - | - | 32µM | -
COc1cc2cc(C(=O)O)n(C)c2c(OC)c1OC | - | - | 13µM | -
Oc1ccc(-c2csc(Nc3ccccn3)n2)c(O)c1 | ? | - | - | ?
COc1ccc(CCn2c3c(c(=O)[nH]c2=S)CN(c2ccccc2)CN3)cc1OC | . | . | - | .
Cc1ccc(-c2nc3ccccc3n2C)o1 | - | - | 16µM | 35µM
COc1ccccc1OCCC(=O)OCC(=O)Nc1cccc(Br)c1 | - | - | ? | -
COCCN(C(=S)Nc1c(C)cc(C)cc1C)C(C)c1cccs1 (stereo not drawn) | - | - | - | 50µM
O=C(O)c1cc(/C=C/c2ccc(N3CCOCC3)cc2)nc2ccccc12 | - | - | . | -
O=C(COCc1cc(-c2cccs2)on1)NCc1cccc(Cl)c1 | . | . | - | .
CCS(=O)(=O)N1CCC(C(=O)Oc2ccccc2OC)CC1 | - | - | - | -
O=C1c2ccccc2-c2onc3ccc(NCCCn4ccnc4)c1c23 | ? | - | - | -
CCOc1ccc(NC(=O)OCCN2CCN(CCc3ccccc3)C(C)C2)cc1 (stereo not drawn) | - | - | - | .
COc1ccccc1C(=O)Nc1ccc(C(=O)OCc2cc(=O)n3nc(C4CC4)sc3n2)cc1 | . | . | - | .
